Results reported in PubChem BioAssay (NCI).
About 79,000 compounds went through this panel and 15% of them were active in at least one assay; those are over-represented in the sample as a whole. Cut-off read from the data, not from the text of the source: active = growth inhibition above about 70%; inactive = the rest.

How the values were obtained:
[1] = NCI Yeast Anticancer Drug Screen. Data for the rad50 strain (AID 155);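 note: 0% = growth of vehicle-only cultures of the same strain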; details: S. cerevisiae rad50 strain growth inhibition; at 50.0 µM; active compounds read high
Procedure, shortened: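 Cells are treated with compound, grown, and their growth is then scored against vehicle-only cultures of the same repair-deficient yeast strain.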

[2] = NCI Yeast Anticancer Drug Screen. Data for the mec2-1 strain (AID 157); details: S. cerevisiae mec2-1 strain, at 50.0 µM, active compounds read high
Procedure, shortened: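 Mutant yeast (mec2-1) grown with compound; growth inhibition relative to vehicle control reported.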

[3] = NCI Yeast Anticancer Drug Screen. Data for the sgs1 mgt1 strain (AID 161);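 note: 0% = growth of cultures given vehicle only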; details: S. cerevisiae sgs1 mgt1 strain, at 50.0 µM, active compounds read high
Procedure, shortened: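 This yeast growth screen uses a strain with defined DNA-repair lesions; compound-treated growth is compared with vehicle-treated growth.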

[4] = NCI Yeast Anticancer Drug Screen. Data for the cln2 rad14 strain (AID 165);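 note: 0% = growth equal to vehicle treated cultures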; details: S. cerevisiae cln2 rad14 strain, at 50.0 µM, active compounds read high
Procedure, shortened: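 Readout is yeast growth inhibition versus vehicle-treated controls, using a strain with cln2 and rad14 alterations exposed to compound.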

[5] = NCI Yeast Anticancer Drug Screen. Data for the bub3 strain (AID 167); details: S. cerevisiae bub3 mutant strain, at 50.0 µM, active compounds read high
Procedure, shortened: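 Part of a panel of yeast mutants defective in DNA damage repair or cell cycle regulation. Each strain is grown with compound, and inhibition is calculated relative to solvent-treated cultures.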

[6] = NCI Yeast Anticancer Drug Screen. Data for the mlh1 rad18 strain (AID 175); details: S. cerevisiae mlh1 rad18 strain growth inhibition; at 50.0 µM; active compounds read high
Procedure, shortened: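 Genetically defined yeast (DNA repair-deficient) exposed to compounds; growth inhibition determined relative to vehicle.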

Measured: growth inhibition

NC(=O)N1CCc2ccccc2C1c1ccccc1 (configuration not stated)
inactive: [1] -2.95% | [2] -12.7% | [3] -7.55% | [4] -14.4% | [5] 9.25% | [6] -21.4%

CCCC1CN2CCc3cc(OC)c(OC)cc3C2CC1=O (configuration not stated)
inactive: [1] 4.6% | [2] 23.6% | [3] 41.1% | [4] 12.4% | [5] 41.1% | [6] 39.8%

Cc1nc(CO)cc(=O)[nH]1
inactive: [1] 19.6% | [2] -5.5% | [3] 12.2% | [4] 9.85% | [5] -25.4% | [6] 14.1%

O[C@H]1[C@H]2[C@H](O)C[C@H](CCOCc3ccccc3)CN2C[C@H]1O
inactive: [1] -8.15% | [2] 7.8% | [3] -3.45% | [4] 20% | [5] 16% | [6] -22.9%

Cc1cc2c(cc1Cl)SC(NNc1cnc3ccccc3n1)=NS2(=O)=O
inactive: [1] 23.3% | [2] 21.6% | [3] 35.7% | [4] 20.2% | [5] 19.1% | [6] 4.8%

NC(=O)N=C(NC(N)=O)NC(N)=O
inactive: [1] -17.1% | [2] -21.5% | [3] -10.2% | [4] -18.3% | [5] -6.85% | [6] -17.1%

COc1ccc(CCc2nccn2C)cc1OC
inactive: [1] -69.3% | [2] -54.9% | [3] -34.7% | [4] -16.4% | [5] -7.95% | [6] -32.2%

Cc1cc(O)cc(C)c1Cl
inactive: [1] 17.2% | [2] -25.9% | [3] 5.95% | [4] -21.2% | [5] 12.9% | [6] 11.2%

C=C(Br)CNC(=O)Nc1ccc(Cl)c(Cl)c1
inactive: [1] -0.3% | [2] 16.1% | [3] 21.4% | [4] 5.7% | [5] 22.6% | [6] -86.2%

Fc1ccc(/C=C/c2ccc(/C=C/c3ccc(F)cc3)nn2)cc1
inactive: [1] 18.4% | [2] -4.2% | [3] 7.8% | [4] -13.1% | [5] 5.15% | [6] -1.5%

O=S1c2ccccc2N=C(c2ccc3ccccc3c2)CC1c1ccccc1F (configuration not stated)
inactive: [1] -1.1% | [2] -2.95% | [3] 12.3% | [4] 4.45% | [5] 2.45% | [6] 6.8%

COc1ccc(N(C)S(=O)(=O)c2ccccc2)cc1
inactive: [1] 15.1% | [2] -8.9% | [3] -3.65% | [4] 10.8% | [5] 0.1% | [6] 15.8%

Nc1ccccc1C(=O)/C=C/c1c(O)ccc2ccccc12
inactive: [1] 29.6% | [2] 9.5% | [3] 10.2% | [4] 15.9% | [5] 21.1% | [6] 34.3%

Cc1c(-c2nc3ccccc3[nH]2)c(=O)n(-c2ccccc2)n1C
inactive: [1] -70.2% | [2] -38.1% | [3] -24.1% | [4] 7.25% | [5] -10.4% | [6] -38.9%

O=[N+]([O-])c1ccc(C2ON2C2CCCCC2)cc1 (configuration not stated)
inactive: [1] -0.75% | [2] -2.55% | [3] 18.7% | [4] -22.3% | [5] -10.8% | [6] 5.3%

Cc1sc2nc3n(c(=O)c2c1C)N=CN(c1ccc(F)cc1)C3
inactive: [1] 0.85% | [2] -0.45% | [3] 8.85% | [4] -17.1% | [5] -7.5% | [6] -32.6%

O=C(N/N=C\c1ccccn1)Nc1ccc(N=Nc2ccccc2)cc1
inactive: [1] 6.55% | [2] -9.85% | [3] -1.65% | [4] -3.9% | [5] 5.75% | [6] 4.9%

O=C(CCC(CCC(=O)c1ccccc1)[N+](=O)[O-])c1ccccc1
inactive: [1] 3.15% | [2] -10.8% | [3] 7.65% | [4] 4.55% | [5] 14.2% | [6] 20.5%

c1ccc(-c2cc(-c3ccccc3)nc(-c3ccccc3)c2)cc1
inactive: [1] -7.2% | [2] -4.05% | [3] 10.1% | [4] -33% | [5] 9.65% | [6] 1.6%

CC(N)C(c1ccccc1)c1ccccc1 (configuration not stated)
inactive: [1] 19.5% | [2] 15.8% | [3] 7.15% | [4] 11.3% | [5] 33.6% | [6] 19.4%

O=c1oc2cc(O)ccc2cc1-c1nc2ccccc2o1
inactive: [1] -2.1% | [2] -10.8% | [3] -31.2% | [4] 14.1% | [5] 2.75% | [6] -4.1%

CCNC(=O)[B-][N+](C)(C)C
inactive: [1] 6.75% | [2] 0.05% | [3] 3.75% | [4] 35.4% | [5] -12.4% | [6] 4.5%

Cc1ccc(C(=O)OC[C@H]2CC[C@@H](n3cc(N(C)C4CCCCC4)c(=O)[nH]c3=O)O2)cc1
inactive: [1] 2.4% | [2] -32.2% | [3] 8.7% | [4] 14.5% | [5] -2.15% | [6] 31.8%

CC1=C(O)C(=O)C2C(=O)C1C1Cc3ccccc3C21 (configuration not stated)
inactive: [1] -21.1% | [2] -2.05% | [3] -24.6% | [4] -3.2% | [5] -2.1% | [6] -17.6%

CC(C)CCCC(C)C1CCC2C3CC=C4CC(OP(=O)(O)OC5CCC6(C)C(=CCC7C6CCC6(C)C(C(C)CCCC(C)C)CCC76)C5)CCC4(C)C3CCC12C (configuration not stated)
inactive: [1] -7.55% | [2] -23.8% | [3] -3.65% | [4] 7.8% | [5] -7.6% | [6] -5.5%

O=C(O)C(O)(O)C(=O)O
inactive: [1] -2.9% | [2] -11.2% | [3] -12.6% | [4] 22.6% | [5] 5.8% | [6] -4.05%

CC1CCC(C(=O)O)CC1 (configuration not stated)
inactive: [1] -16.9% | [2] -9% | [3] -2% | [4] 21.8% | [5] -0.85% | [6] -14.2%

COC(=O)c1ccc(C2CCC(OC(c3ccccc3)c3ccccc3)CC2)cc1 (configuration not stated)
inactive: [1] 39.6% | [2] -12.7% | [3] 26% | [4] -23.6% | [5] 0.85% | [6] -3.85%

CC12CCC=CC1=CC(=O)CC2 (configuration not stated)
inactive: [1] 1.35% | [2] 16.5% | [3] 1.05% | [4] 4.65% | [5] -6.8% | [6] 32.9%

Nc1ccc(C(=O)N/N=C/C=C/c2ccccc2)cc1
inactive: [1] 0.6% | [2] 56.1% | [3] 16.6% | [4] -5.8% | [5] 30.4% | [6] 8.05%

CC(C)/C=C1\CCC(CN2CCCC2)C1=O (configuration not stated)
inactive: [1] 61.5% | [2] 34.6% | [3] 48.5% | [4] 44.5% | [5] 40.7% | [6] 63.5%

COc1cc(C(C#N)NNC(=O)Cc2ccccc2)cc(OC)c1OC (configuration not stated)
inactive: [1] -18.9% | [2] -54.1% | [3] -53.9% | [4] 18.5% | [5] -45.8% | [6] -49.8%

O=C(O)c1ccc2sc3ccccc3c(=O)c2c1
inactive: [1] 14.9% | [2] 32.8% | [3] 33.3% | [4] -21.2% | [5] 21.7% | [6] 39%

COc1ccc(/C=C2\CCC(CCN(C)C)(C3=CCCC3)C2=O)cc1 (configuration not stated)
inactive: [1] 2.1% | [2] -6.6% | [3] 15% | [4] 18.1% | [5] -14.4% | [6] 9.4%

CCC(C(O)C(C)C)[N+](=O)[O-] (configuration not stated)
inactive: [1] 14.2% | [2] 1.45% | [3] 6.35% | [4] -6.5% | [5] 0.05% | [6] 3.3%

COc1cc(N=Nc2ccc(S(=O)(=O)O)cc2)ccc1N=Nc1ccc2c(S(=O)(=O)O)cccc2c1O
inactive: [1] 15% | [2] -8.05% | [3] 14.3% | [4] 11.4% | [5] 5.8% | [6] 2.15%

CCOC(=O)NC(Nc1ccc(OC(F)(F)F)cc1)(C(F)(F)F)C(F)(F)F
inactive: [1] -8.7% | [2] -8.2% | [3] -39.1% | [4] -1.25% | [5] -19.9% | [6] -0.3%

Cn1c(=O)c2[nH]c(SCc3cccnc3)nc2n(C)c1=O
inactive: [1] -4.35% | [2] -11.1% | [3] 6.85% | [4] -44.9% | [5] 4.7% | [6] -10.6%

COC(=O)C1(Cc2ccc3c(c2)CCC3)Cc2cc3c(cc2C1)CCC3
inactive: [1] -16.1% | [2] 15.7% | [3] -40.2% | [4] 15.8% | [5] -0.35% | [6] -21.6%

CC(=O)Nc1cc(Br)cc2c1-c1ccc(Br)cc1C2
inactive: [1] 36.7% | [2] 14.7% | [3] 16.2% | [4] 8.2% | [5] 5.3% | [6] 23.4%

NC(=O)C(CO)NC(=O)c1ccc[n+](Cc2ccccc2)c1 (configuration not stated)
inactive: [1] 5.3% | [2] -1.6% | [3] -1.2% | [4] -4.5% | [5] 0.15% | [6] 27.9%

O=CNc1ccc(-c2ccc(NC=O)cc2)cc1
inactive: [1] 27.6% | [2] 4.5% | [3] 7.75% | [4] 13.1% | [5] -12.8% | [6] -6.4%
